Screening results as filed in PubChem BioAssay.
A selection: hits, their analogues and other compounds. The true share with any hit is near 2.9%.
Nrf2 inh: Nrf2 qHTS screen for inhibitors. A549 ARE-Fluc reporter, luciferase luminescence, 18-24 h. Potency, µM (series often up to 46 µM), usual class: inhibitors. 360,000 compounds, 2.1% hits; also: nearly all actives have a fitted effect of over 60% in size
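Nrf2 activity is the BugLite luminescence, read 15 min after reagent at room temperature, following CellTiter-Fluor cytotoxicity readout (30 min, 37C). Compound titrations were applied for 18-24 h to 5000 A549 ARE_Fluc cells/well in 5% FBS OPTI-MEM.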
Nrf2 activator: qHTS of Nrf2 Activators; AREc32 ARE-luciferase reporter (MCF7-derived line), luminescence, 24 h; Potency, µM (titrated, usually from 46.1 µM), actives largely listed as activators; 410,000 compounds, 0.31% hits; AID 624171, 2012; also: nearly all actives have a fitted effect of over 65% in size
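Luciferase luminescence (Steady-Glo, 30 min at room temperature) served as the read-out of ARE activation in AREc32 cells treated with compounds for 24 hr at 37 deg C.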
ATXN2 expr inh: Primary qHTS for Inhibitors of ATXN expression; AID 1745845, 2022; Potency, µM (top dose mostly 57 µM), most hits filed as inhibitors; 360,000 compounds, 0.72% hits; HEK-293 ATXN2-luciferase reporter, luminescence, 24 h; also: nearly all actives have a fitted effect of over 55% in size
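ATXN2-luciferase reporter cells (luciferase flanked by upstream and downstream ATXN2 gene portions) were treated 24 h at 37 °C with compounds at up to 57 uM. SteadyGlo luminescence gave expression; GF-AFC fluorescence gave viability.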
ATXN viability: Viability Counterscreen for Primary qHTS for Inhibitors of ATXN expression; Potency, µM (series often up to 56.7 µM), usual class: cytotoxic; S2 cells (HEK-293 line with an ATXN2-luciferase reporter) viability, CellTiter-Fluor protease fluorescence, 24 h; 400,000 compounds, 0.49% hits; AID 651635, 2014; also: nearly all actives have a fitted effect of over 40% in size
A549 tox-1: Nrf2 qHTS screen for inhibitors: counterscreen for cytotoxicity; AID 504648, 2011; Potency, µM (doses to about 46 µM), hits mostly inhibitors; A549 ARE-Fluc cells, CellTiter-Fluor viability, 18-24 h; 390,000 compounds, 0.16% hits
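Cytotoxicity counterscreen: CellTiter-Fluor fluorescence was measured in A549 ARE_Fluc cells after 18-24 h of compound exposure in a concentration series. The subsequent BugLite luminescent read reports ARE-luciferase activity.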
FLuc enzyme inh: Nrf2 qHTS screen for inhibitors: Purified Fluc Biochemical Counterscreen for Hit Validation; shares compounds with Nrf2 inh; purified firefly luciferase, luminescence inhibition; Potency, µM (highest dose often 57.5 µM), hits mostly inhibitors; 1,400 compounds, 4% hits; AID 720522, 2013; also: nearly all actives have a fitted effect of over 65% in size
Target sequence (P08659 whole entry, looked up): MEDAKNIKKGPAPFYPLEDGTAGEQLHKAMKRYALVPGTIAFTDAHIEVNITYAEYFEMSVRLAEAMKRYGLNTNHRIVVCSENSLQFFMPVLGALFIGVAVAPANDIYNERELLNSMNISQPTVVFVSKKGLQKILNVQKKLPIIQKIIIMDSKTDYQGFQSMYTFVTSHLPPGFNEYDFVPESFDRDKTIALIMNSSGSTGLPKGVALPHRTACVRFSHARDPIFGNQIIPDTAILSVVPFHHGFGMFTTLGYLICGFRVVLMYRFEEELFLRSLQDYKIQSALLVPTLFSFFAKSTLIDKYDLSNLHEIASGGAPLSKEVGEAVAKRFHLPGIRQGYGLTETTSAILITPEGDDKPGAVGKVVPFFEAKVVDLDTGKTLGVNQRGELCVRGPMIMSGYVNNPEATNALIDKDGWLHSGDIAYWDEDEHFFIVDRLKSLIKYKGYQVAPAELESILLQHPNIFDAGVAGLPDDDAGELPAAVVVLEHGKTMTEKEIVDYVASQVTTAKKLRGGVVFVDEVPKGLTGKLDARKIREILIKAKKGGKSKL
A549 tox-2: Nrf2 qHTS screen for inhibitors: A549 ARE-Fluc Cytotoxicity Counterscreen for Hit Validation. shares compounds with Nrf2 inh. 1,400 compounds, 2% hits. Potency, µM (doses to about 46.1 µM), usual class: inhibitors. AID 720523, 2013. A549 ARE-Fluc cells, cytotoxicity counterscreen;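 also: cells exposed to compounds for 18 to 24 hours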
Nrf2 ARE inh: Nrf2 qHTS screen for inhibitors: Nrf2 A549 ARE-Fluc Confirmation Assay for Hit Validation; shares compounds with Nrf2 inh; A549 ARE-firefly luciferase reporter, luminescence; Potency, µM (highest dose often 46.1 µM), most hits filed as inhibitors; 1,400 compounds, 74% hits; AID 720524, 2013; also: nearly all actives have a fitted effect of over 65% in size
Numbers stand for hits; i = inactive; ? = inconclusive; nt = no result shown; [ ] = dose if it differs, or a comment. Calls follow the shape of the dose curve; as a rule, active = well fitted curve in the direction sought with a large enough effect; inconclusive = small, poorly fitted or top-dose-only effect, or another doubt; inactive = no such curve, though single readings can be large; an effect the other way counts as inactive or inconclusive.

SMILES	Nrf2 inh	Nrf2 activator	ATXN2 expr inh	ATXN viability	A549 tox-1	FLuc enzyme inh	A549 tox-2	Nrf2 ARE inh
O=C(Nc1nnc(C2CCCCC2)s1)C1CCN(C(=O)c2ccco2)CC1	i	nt	nt	nt	i	nt	nt	nt
O=C(O)c1ccc(Nc2nc(-c3ccccc3)nc3ccccc23)cc1	?	i	nt	?	i	nt	nt	nt
CCN1CCN(CC(O)COc2ccc3c(c2)CCC3)CC1 (stereo not drawn)	i	i	i	i	i	nt	nt	nt
CCOC(=O)c1cc(-c2ccccc2)n(CCCC(=O)Nc2ccc(C)c(Cl)c2)c1C	nt	i	nt	nt	i	nt	nt	nt
CC(=O)OCC(=O)C1(O)CCC2C3CCC4=CC(=O)CCC4(C)C3C(O)CC21C (stereo not drawn)	0.15µM	i	i	i	i	i	i	0.18µM
COc1ccc2[nH]c(=O)c(CN(Cc3cccs3)C(=S)Nc3cccc(C)c3)cc2c1	2.1µM	i[9.22 µM]	i	i	i	i	i	?
Cc1nc2c(-c3ccccc3)c(C)[nH]n2c(=O)c1Cc1ccccc1	?	i	i	i	i	nt	nt	nt
C=CC[n+]1ccc(/C=C2\C=Cc3cc(C)ccc3N2CC)c2ccccc21	7.3µM	i	?	9.5µM	?	?	?	nt
Nc1ccc(S(=O)(=O)NNC(=O)C(=O)NNc2ccccn2)cc1	i	i	i	i	i	nt	nt	nt
CSc1nc2nccc(/C=C\c3ccccc3)n2n1	?	?	i	i	i	nt	nt	nt
Cc1ccccc1N=CC=C1OC(C)(C)C(C)(C)O1	i	i	i	i	i	nt	nt	nt
CC(C)COc1ccccc1C1CC(=O)Nc2cc3c(cc21)OCO3 (stereo not drawn)	8.2µM	i	?	?	i	i	?	23µM
Cc1cccnc1CN1CCN(C(=O)c2cc(COc3ccc4ncccc4c3)on2)CC1	4.1µM	i	i	i	i	i	i	?
O=C(Nc1ncc(Cc2cccc(C(F)(F)F)c2)s1)c1ccc(-c2cccc([N+](=O)[O-])c2)o1	2.6µM	i	i	?	i	i	i	5.2µM
Cc1onc(-c2c(F)cccc2Cl)c1C(=O)Nc1nnc(C(F)(F)F)s1	1.5µM	i	?	?	?	i	i	0.12µM
Cc1nc2ccc(NC(=O)c3cc(S(=O)(=O)N(C)c4ccccc4)ccc3Cl)cc2s1	5.2µM	i	i	i	i	i	i	?
CCc1ccc(CN2CCc3nc(Nc4ccc5c(c4)OCCO5)ncc3C2)cc1	nt	i	i	?	i	nt	nt	nt
CCOC(=O)C(=NC1CCS(=O)(=O)C1)NNc1ccc(Br)cc1 (stereo not drawn)	i	i	?	i	i	nt	nt	nt
COCCCNC(=O)c1c(C)nn(-c2ccc(F)cc2)c1-n1cccc1	i	i	i	i	i	nt	nt	nt
CCN1/C(=C/c2ccc3cc(C)ccc3[n+]2CC)Sc2ccccc21	0.73µM	i	nt	nt	?	i	5.8µM	nt
COc1ccc(Nc2nc3c(S(=O)(=O)c4ccccc4)nnn3c3ccc(Cl)cc23)cc1	?	i	nt	nt	?	nt	nt	nt
Cc1cc(C)cc(C(=O)NC(=S)Nc2ccc(-c3cc4ccccc4oc3=O)cc2)c1	3.7µM	i	6.3µM	?	i	i	i	?
OC(Cc1ccncc1)(c1ccccc1)c1ccccc1	i	i	i	i	i	nt	nt	nt
Nc1c(C(=O)Nc2ccccc2Br)sc2nc(-c3cccs3)ccc12	i	?	?	nt	i	nt	nt	nt
